For 13 compounds, Z-AUC results are on record in PubChem BioAssay (NCATS).

The structures appear in SMILES notation.

This experiment can be described thus: qHTS drug screen for cell cycle checkpoint inhibitors in PARPi-resistant BRCA-mutant ovarian cancer cell lines. (AID 1963452). To be noted: PEO1/OlaR viability, CellTiter-Glo luminescence, 96 h; measured here: PEO1 parental Z-AUC; stronger effect = lower value. In short, it runs like this:
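PEO1, PEO4 and PEO1/OlaR ovarian cancer cells, 600 per well, exposed 96 h at 37C to a dilution series. Viability read by CellTiter-Glo luminescence, normalized to DMSO and empty wells; activity summarized as Z-AUC.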
As for `C[C@H](c1ccc(F)cc1CCCC(=O)O)N(c1cc(F)ccc1F)S(=O)(=O)c1ccc(Cl)cc1`, the Z-AUC is -0.271.

Turning to `Cc1cn([C@@H]2C[C@@H](O)[C@H](CO)O2)c(=O)[nH]c1=O`, the Z-AUC was 0.778.

For `CCOC(=O)[C@@H](N)CCC(=O)N[C@@H](CSCc1ccccc1)C(=O)N[C@@H](C(=O)OCC)c1ccccc1`, the Z-AUC was 1.04.

Regarding `CC(C)C[C@@H](N)[C@H](O)C(=O)N[C@H](C(=O)N[C@H](C(=O)N[C@@H](CC(=O)O)C(=O)O)C(C)C)C(C)C`, the Z-AUC is -0.6.

Regarding `CC[C@H](C=C[C@@H](C)[C@H]1CC[C@H]2[C@@H]3CC=C4C[C@@H](O)CC[C@]4(C)[C@@H]3CC[C@]12C)C(C)C`, the Z-AUC stood at 1.79.

Regarding `CN1CCN(c2cccc(Nc3nc4c(-c5ccc(S(C)(=O)=O)cc5)cccn4n3)c2)CC1`, the Z-AUC turned out to be 0.358.

On to `CN1CCC(COc2cnc(-c3cccc(Cn4nc(-c5cccc(C#N)c5)ccc4=O)c3)nc2)CC1`, for which the Z-AUC is -0.363.

As for `O=S(=O)(O)c1ccc2cc(N=Nc3cc(S(=O)(=O)O)c4cccnc4c3O)ccc2c1`, the Z-AUC was -0.476.

For `Cc1nc2c([nH]1)CCN(C(=O)c1ccc(NC(=O)c3ccccc3-c3ccccc3)cc1)c1ccccc1-2`, the Z-AUC is 0.56.

For the compound `CCc1cc(-c2n[nH]c(C)c2-c2ccc3c(c2)OCCO3)c(O)cc1O`, the Z-AUC was 0.497.

Regarding `COc1nc(C)cnc1NS(=O)(=O)c1cccnc1-c1ccc(-c2nnco2)cc1`, the Z-AUC came out at 1.67.

As for `C[C@@]1(C(=O)Nc2ccc(F)nc2)CCCN1c1nc(Nc2cc(C3CC3)[nH]n2)c2cccn2n1`, the Z-AUC worked out at 0.238.

With `Cc1ccc(NC(=O)c2ccc(CN3CCN(C)CC3)cc2)cc1Nc1nc(-c2cccnc2)cs1`, the Z-AUC is -0.735.
